We go through 40 molecules from PubChem BioAssay (Tox21).

Records with an inconclusive call do not appear. Active and inactive are the calls of the source. Calls come from the whole dose curve; as a rule, active = well fitted curve in the direction sought with a large enough effect in the signal ratio in the repeat runs (not every such curve was filed as active); inconclusive = weak or mixed curves, or a change in a side signal; inactive = no such curve, though single readings can be large or run the other way; the % refers to the signal ratio.

This experiment in a line: qHTS assay to identify small molecule agonists of the NFkB signaling pathway (AID 1159509). The settings on record: NFkB-bla ME-180 cells, beta-lactamase FRET ratio, 5 h; series mostly up to 61 µM. The text has this:
National Center for Advancing Translational Sciences [NCATS]
NIH Chemical Genomics Center [NCGC]
U.S. Environmental Protection Agency [EPA]
National Institutes of Environmental Health Sciences [NIEHS]
National Toxicology Program [NTP]
U.S. Food and Drug Administration [FDA]
Transcription factors and their stimulated target gene expression play pivotal roles across many cellular processes including responses to environmental stimuli. Proper regulation of associated pathways is critical to maintain cell health and function. Constitutive activation of transcription factor pathways has been implicated in tumors as it may block cellular functions such as apoptosis and lead to invasion and metastasis. One important transcription factor that stimulates gene expression in response to cytokines, UV radiation, and other stimuli is nuclear factor-kappa B (NFkB). To measure activation of the NFkB pathway, the CellSensor NFkB-bla ME-180 cell line (Life Technologies, Carlsbad, CA) that stably expresses beta-lactamase reporter gene under the regulation of a NF-kB response element was used. This assay allows measurement of the NFkB pathway activity induced by compounds in a ME-180 cell line. This system quantitates NF-kB activity using a FRET-based assay system where beta-lactamase expression disrupts FRET, allowing for fluorescent measurement of activity. This cell line has been used to screen the Tox21 10K compound library and to identify compounds that induce the NFkB pathway activity.
Tox21 Assay Protocol Summary:
NFkB-bla ME-180 cells were dispensed at 2,000 cells/6 uL of assay medium per well into black wall/clear-bottom 1536-well plates using a Multidrop Combi (ThermoFisher Scientific, Waltham, MA) dispenser. After the assay plates were incubated at 37 C and 5% CO2 for an overnight, 23 nL of compounds dissolved in DMSO, positive controls or DMSO only was transferred to the assay plate by a Pintool station (Kalypsys, San Diego, CA). The assay plates were incubated at 37 C and 5% CO2 for 5 hr. One uL of LiveBLAzer B/G FRET substrate (Life Technologies) was added using a Flying Reagent Dispenser (Aurora Discovery, San Diego, CA) and the plates were incubated at room temperature for 1.5 hr. Fluorescence intensity (405 nm excitation, 460 nm and 530 nm emissions) was measured using an Envision plate reader (PerkinElmer, Shelton, CT).
On the technique in general: Quantitative high-throughput screening tests each substance at several concentrations.
With `CN(C)CCO`, the result was inactive.
For `COP(N)(=O)SC` (stereo not given), the outcome was inactive.
For the molecule `O=C(O)c1ccccn1`, the outcome was inactive.
Regarding `CC(C#N)CCC#N` (stereo not given), the outcome was inactive.
For `O=S(=O)(c1ccc(O)cc1)c1ccc(O)cc1`, the result was inactive.
For the molecule `O=c1[nH]c(=O)[nH]c(=O)[nH]1`, the outcome was inactive.
For the molecule `C1CN2CCN1CC2`, the result was inactive.
For `CC(C)OC(=O)Nc1cccc(Cl)c1`, the result was inactive.
In the case of `BrCCBr`, the outcome was inactive.
Consider `CCNc1nc(NC(C)C)nc(SC)n1`, for which the outcome was inactive.
As to `OCCN(CCO)CCO`, the outcome was inactive.
With `C1CC2OC2CC1C1CO1` (stereo not given) the entry was “inactive”.
As for `COC(=O)NS(=O)(=O)c1ccc(N)cc1`, the result was inactive.
For `C[C@]12CC[C@H]3[C@@H](CC[C@@]45O[C@@H]4C(O)=C(C#N)C[C@]35C)[C@@H]1CC[C@@H]2O`, the result was inactive.
As for `O=[N+]([O-])c1ccc(Oc2ccc(Cl)cc2Cl)cc1`, the outcome was inactive.
With `CC(C)OC(=O)Nc1ccccc1` the entry was “inactive”.
In the case of `Nc1ccc(Br)cc1`, the outcome was inactive.
Next, `COC(=O)c1ccccc1C(=O)OC`: “inactive”; `CCCCCCCCCCCC#N`: “inactive”; `CC(C)N1C(=O)c2ccccc2NS1(=O)=O`: “inactive”.
For the molecule `O=[N+]([O-])c1ccccc1`, the outcome was inactive.
Turning to `C=CC(N)=O`, the outcome was inactive.
With `c1ccc(OP(Oc2ccccc2)Oc2ccccc2)cc1` the entry was “inactive”; with `O=S(=O)(c1ccc(Cl)cc1)c1cc(Cl)c(Cl)cc1Cl`, “inactive”.
`CCNc1nc(NC(C)(C)C)nc(SC)n1`: the result was inactive.
In the case of `O=C1CCCN1`, the result was inactive.
With `Cn1cc(-c2ccccc2)c(=O)c(-c2cccc(C(F)(F)F)c2)c1` the entry was “inactive”; with `CCCCN(CCCC)SN(C)C(=O)Oc1cccc2c1OC(C)(C)C2`, “inactive”.
With `O=NN1CCCCCCC1` the entry was “inactive”; with `CN=C=S`, “inactive”; with `O=C(NC(=O)c1c(F)cccc1F)Nc1cc(Cl)c(OC(F)(F)C(F)C(F)(F)F)cc1Cl` (stereo not given), “inactive”.
With `CCCN(CCC)N=O` the entry was “inactive”.
`O=c1ccc(=O)[nH][nH]1`: the result was inactive.
For `CC(C)C#N`, the outcome was inactive.
Consider `Cc1cccc([N+](=O)[O-])c1`, for which the outcome was inactive.
Take `CCC12COCN1COC2`: the outcome was inactive.
Turning to `CCCCOC(=O)c1ccccc1C(=O)OCCCC`, the outcome was inactive.
Next, `C=CCO`: “inactive”; `CCN(CC)c1ccccc1`: “inactive”; `CCCCN(CC)C(=O)SCCC`: “inactive”.
